Source: PubChem
FMDV inh = High Throughput Screening for Foot and Mouth Disease Virus Antivirals | FMDV antiviral cell-based qHTS | Potency, µM (titrated, usually from 57.9 µM), for inactives: top-dose activity change, negative = inhibition, actives largely listed as inhibitors | 410,000 tested, 1.2% active; calls by dose curve; tested in HEK293T cells; also: read-out not given here; potency is read from the fitted curve at half-maximal effect; % is scaled to controls: 0 for no effect and ±100 for the full control effect; nearly all actives have a fitted effect of over 45% in size
CHX counter = Cycloheximide Counterscreen for Small Molecule Inhibitors of Shiga Toxin; cell reporter, cycloheximide protein synthesis inhibition counterscreen; max response, %; 300,000 tested, 12% active; in the data active = max response mostly above about 13%, no sharp cut-off; inactive = mostly below about 14%; also: read at 38.3 µM for the half of the compounds with a filed dose; 0% is about no effect
Shiga toxin inh = A qHTS for Small Molecule Inhibitors of Shiga Toxin; inhibition, % at 38.7 µM; 290,000 tested, 9.2% active; Vero cells, Shiga toxin protein synthesis inhibition reporter; in the data active = inhibition mostly above about 28%, no sharp cut-off; inactive = mostly below about 43%; also: 0% is about no effect
Sm TGR inh = qHTS Assay for the Inhibitors of Schistosoma Mansoni Peroxiredoxins | Schistosoma mansoni thioredoxin glutathione reductase (TGR), Q962Y6 | purified TGR, DTNB reduction, TNB absorbance 405 nm | Potency, µM (top dose mostly 114 µM), without a hit: at the top dose activity change, negative = inhibition, hits mostly inhibitors | 360,000 tested, 3% active | AID 485364, 2010; active = well fitted inhibition curve with a large enough effect; inconclusive = small, poorly fitted or top-dose-only effect; inactive = no such curve, though single readings can be large or run the other way; also: potency is read from the fitted curve at half-maximal effect; % is scaled to controls: 0 for no effect and ±100 for the full control effect; nearly all actives have a fitted effect of over 60% in size
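Kinetic colorimetric format: TGR-catalysed, NADPH-driven DTNB reduction monitored via TNB absorbance. Enzyme dispensed at 20 nM; compound exposure 15 min at room temperature before reaction start.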
Numbers without * were called inactive; [ ] = dose if it differs, or a comment. In the library only some 12% were active in any assay of this set; here they are far more common.

How did CN1CCN(C(=O)C2=C[C@@H](c3ccccc3)C[C@@H](OCc3ccc(CO)cc3)O2)CC1 do in these assays?
FMDV inh: -10%; CHX counter: 0; Shiga toxin inh: 5; Sm TGR inh: 40µM*

How did COc1cccc(NC(=O)c2cc(CN3CCOCC3)on2)c1 do in these assays?
FMDV inh: 39%; Sm TGR inh: -6%

Results for Cc1cccc(NC(=O)Nc2cnccn2)c1 ?
FMDV inh: 19%; CHX counter: 18; Shiga toxin inh: 40; Sm TGR inh: 2%

How did O=C(NC1=NCCS1)c1cc(-c2ccc(F)cc2)nc2ccccc12 do in these assays?
FMDV inh: 14%; CHX counter: 17*; Shiga toxin inh: 10; Sm TGR inh: 3%

What do the screens show for `O=C(Oc1ccc2c(=O)c(Oc3ccc4ccccc4c3)coc2c1)c1cncc(Br)c1`?
FMDV inh: -1%; CHX counter: 4; Shiga toxin inh: -7; Sm TGR inh: -3%

Results for CN(C)/C=C1\C(=O)ON=C1c1ccccc1 ?
FMDV inh: -20%; CHX counter: -3; Shiga toxin inh: -16; Sm TGR inh: 69%

How did Cc1cccc(NC(=O)c2sc(-n3nc(C)c(Cc4ccc5c(c4)OCO5)c3C)nc2C)c1C do in these assays?
FMDV inh: 5%; Sm TGR inh: -5%

How did CCc1nnc(NC(=O)c2ccc(NC(=O)C(C)C)cc2)s1 do in these assays?
FMDV inh: 54%; CHX counter: 41*; Shiga toxin inh: 99*; Sm TGR inh: 15%

How did CCOC(=O)CNC(=O)CSc1ccc(-c2nc3ccccc3[nH]2)cn1 do in these assays?
FMDV inh: -5%; CHX counter: 3; Shiga toxin inh: 5; Sm TGR inh: -15%

Results for O=C(NCc1ccccc1)c1cccn1-c1nnc(N2CCCCC2)s1 ?
FMDV inh: 28%; Sm TGR inh: -5%

Results for CCOC(=O)C1(Cc2ccc(OC)cc2)CCN(C(=O)c2ccoc2C)CC1 ?
FMDV inh: -5%; CHX counter: 11*; Shiga toxin inh: 21; Sm TGR inh: 7%

Results for O=C(NCCc1cccc(Cl)c1)c1ccc(Cl)c([N+](=O)[O-])c1 ?
FMDV inh: -2%; CHX counter: 16; Shiga toxin inh: 0; Sm TGR inh: -8%

How did CCOC(=O)c1sc(=NC(=O)c2cc(OC)c(OC)c(OC)c2)n(C)c1C do in these assays?
CHX counter: 0; Shiga toxin inh: -12; Sm TGR inh: 1%

What do the screens show for `CCOc1ccccc1-c1nnc2n1N=C(c1cc(OC)cc(OC)c1)CS2`?
CHX counter: 12; Shiga toxin inh: -6

Results for COc1ccc(OCc2n[nH]c(=S)n2-c2ccc(C)cc2)cc1 ?
FMDV inh: -3%; CHX counter: 4; Shiga toxin inh: -25; Sm TGR inh: 11%[57.1 µM]

How did CC1=C(C(=O)Nc2ccc(C)cc2C)C(c2ccc(C(C)C)cc2)n2nc(C(F)(F)F)nc2N1 (stereo not given) do in these assays?
FMDV inh: -11%; Sm TGR inh: 0%

What do the screens show for `COc1ccc(C(=O)NCCCCCCNC(=O)c2ccc(OC)cc2)cc1`?
FMDV inh: 47%; CHX counter: 16*; Shiga toxin inh: 41; Sm TGR inh: -12%

Results for CSc1ccccc1NC(=O)c1csc(C)c1 ?
FMDV inh: 25%; CHX counter: 31*; Shiga toxin inh: 36*; Sm TGR inh: -4%

What do the screens show for `Cc1ccc(-c2nc(S(=O)(=O)c3ccc(C)cc3)c(SCC(=O)Nc3ccc(F)cc3)o2)cc1`?
FMDV inh: -16%; Sm TGR inh: 0%

How did O=C(NCCc1nnc2n1CCN(Cc1ccc(F)cc1)CC2)c1ccco1 do in these assays?
FMDV inh: -7%

How did CCOC(=O)C1CCN(C(=O)Cn2c(-c3cccs3)cc3cc(Cl)ccc32)CC1 do in these assays?
FMDV inh: -28%; Sm TGR inh: 2%

Results for COc1cc(-c2ccc(Nc3ccccc3C(=O)O)c(OC)c2)ccc1Nc1ccccc1C(=O)O ?
FMDV inh: -23%; CHX counter: -1; Shiga toxin inh: 13; Sm TGR inh: 45µM*

Results for Cc1cc(C)c(C)c(OCC(=O)O/N=C(\N)c2cccnc2)c1 ?
FMDV inh: -15%; CHX counter: 6; Shiga toxin inh: 0; Sm TGR inh: 10%

What do the screens show for `O=C(NCC1CCCO1)c1cc2nc(-c3ccco3)cc(C(F)(F)Cl)n2n1` (stereo not given)?
FMDV inh: -16%; CHX counter: -4; Shiga toxin inh: 16; Sm TGR inh: 45µM*

What do the screens show for `Cc1ncc(C23CC4CC(CC(C4)C2)C3)[nH]1`?
FMDV inh: -18%; CHX counter: -3; Shiga toxin inh: -21; Sm TGR inh: -9%

Results for Cc1ccc(CN(C(=O)c2ccccc2[N+](=O)[O-])C2CCS(=O)(=O)C2)o1 (stereo not given) ?
FMDV inh: 8%; CHX counter: -3; Shiga toxin inh: -6; Sm TGR inh: 32µM*

What do the screens show for `O=C(CSc1ccc2nc(-c3ccccc3)cn2n1)NCC1CCCO1` (stereo not given)?
FMDV inh: 8%; CHX counter: 23*; Shiga toxin inh: 70*; Sm TGR inh: 3%

Results for O=C(CNC(=O)C1CCCCC1)Nc1ccc(Cl)cc1 ?
FMDV inh: 93%; CHX counter: 23*; Shiga toxin inh: 30*; Sm TGR inh: 5%

What do the screens show for `c1ccc(-c2cnc(C3CCCCC3)o2)cc1`?
FMDV inh: 19%

What do the screens show for `COc1ccc(C2CC(=O)c3cc(-c4nc(-c5ccc(Cl)cc5)c(C)s4)c(=O)[nH]c3C2)cc1` (stereo not given)?
FMDV inh: -7%; Sm TGR inh: 3%

What do the screens show for `Cc1cc2nc(SCC(=O)Nc3ccccc3C(=O)O)[nH]c2cc1C`?
FMDV inh: 35%; CHX counter: 15; Shiga toxin inh: 38*; Sm TGR inh: -6%

What do the screens show for `COc1cccc(-c2nc(=S)c3c(o2)CCCC3)c1`?
FMDV inh: 51%; CHX counter: 42*; Shiga toxin inh: 120*; Sm TGR inh: 3%

How did CSc1nccc(-c2cc(Cl)c3c(c2)CC(CNC(=O)c2nonc2C)O3)n1 (stereo not given) do in these assays?
FMDV inh: -13%

Results for c1ccc(-c2noc(-c3ccc4c(c3)OCO4)n2)nc1 ?
CHX counter: -1; Shiga toxin inh: -12; Sm TGR inh: -5%

What do the screens show for `COC(=O)c1ccccc1Sc1ncnc2onc(C)c12`?
FMDV inh: 28µM*; CHX counter: -9; Shiga toxin inh: -4; Sm TGR inh: inconclusive

How did CN1C(=O)c2ccc(NC(=O)c3ccc(N4CCCCC4)c([N+](=O)[O-])c3)cc2C1=O do in these assays?
FMDV inh: 18µM*; CHX counter: -2; Shiga toxin inh: -1; Sm TGR inh: -1%

How did COc1ccc(OC)c(CC2C(=O)Nc3ccc(Br)cc32)c1 (stereo not given) do in these assays?
FMDV inh: 13µM*; Sm TGR inh: 8%
